Source: PubChem BioAssay AID651821 (The Scripps Research Institute Molecular Screening Center, 2012)
Among all 370,000 compounds or so, about 4,700 (1.3%) were called active.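 The calls were made as follows: active = inhibition above the plate cutoff, the mean of all test compounds on that plate plus 3 SD (cut at about 35% in these data); inactive = the rest.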 This excerpt belongs to a sample that is enriched for actives.

experiment: small molecules binding CAG repeat RNA – biochemical, fluorescence, primary screen (AID 651821); details: r(CAG) RNA repeat, TO-PRO-1 dye displacement fluorescence; at 3 µM; stronger effect = higher value;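 also: 0% = DMSO alone and 100% = 100 µM mitoxantrone as full dye displacement; higher means more dye released from RNA so lower well fluorescence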

Question: Which inhibition does the source give for `CC1=C(C(=O)Nc2ccccc2)SCCO1` here?
Answer: Its inhibition is 5.19% (inactive).

Question: For `CC(C)(C)c1ccc(CN2C(=O)CN=C(c3ccccc3)c3ccccc32)cc1`, which inhibition is on record?
Answer: Its inhibition is -3.15% (inactive).

Question: For `Cc1ccccc1CCC[C@@H](CC1CCCCC1)CN(C)C(=O)Oc1ccccc1`, which inhibition is on record?
Answer: Its inhibition is 6.44% (inactive).

Question: For `CCc1nnc(NS(=O)(=O)c2ccc(N=Cc3c(O)n(-c4ccccc4)c(=O)[nH]c3=O)cc2)s1`, which inhibition is on record?
Answer: Its inhibition is 5.87% (inactive).

Question: Which inhibition does the source give for `O=C1NC(=O)N(Cc2ccco2)C(=O)/C1=C\c1ccc(-c2ccc(F)cc2)o1` here?
Answer: The inhibition was 52.2% (active).

Question: Which inhibition does the source give for `COc1ccccc1OC(=O)c1ccc(C)c(S(=O)(=O)N2CCOCC2)c1` here?
Answer: The inhibition was -3.22% (inactive).

Question: For `Cc1cc(N2CCNC[C@@H]2C)ccc1N1CC[C@H](O)C1`, which inhibition is on record?
Answer: The inhibition was 3.47% (inactive).

Question: With `O=c1[nH]c(=O)n(Cc2ccccc2)c(O)c1/C=N/Nc1c(F)c(F)c(F)c(F)c1F` as the molecule, how does the inhibition read?
Answer: Its inhibition is 0.55% (inactive).

Question: Which inhibition does the source give for `CCN(CC)C(=O)[C@@H]1C=C2c3cccc4[nH]c(Br)c(c34)C[C@H]2N(C)C1` here?
Answer: Its inhibition is 2.23% (inactive).

Question: With `O=C1C2(Cl)C3(Cl)C4(Cl)C(Cl)(Cl)C5(Cl)C3(Cl)C1(Cl)C5(Cl)C24Cl` (stereo not given) as the molecule, how does the inhibition read?
Answer: Its inhibition is 11.4% (inactive).

Question: Which inhibition does the source give for `COc1ccc2c(c1)[C@@]13CCCCC1[C@@H](C2)NCC3` (stereo not given in full) here?
Answer: Its inhibition is 37.9% (active).

Question: For `O=Cc1cn(Cc2ccc(F)cc2Cl)c2ccccc12`, which inhibition is on record?
Answer: Its inhibition is -0.22% (inactive).

Question: Which inhibition does the source give for `O=C1NC(=O)N(c2ccccc2)C(=O)/C1=C/c1ccc([N+](=O)[O-])s1` here?
Answer: Its inhibition is 70.2% (active).

Question: Which inhibition does the source give for `Clc1ccc([C@@H]2CC3CCC2N3)cn1` (stereo not given in full) here?
Answer: The inhibition was 1.8% (inactive).

Question: Which inhibition does the source give for `COc1cccc(N2C(=O)NC(=O)/C(=C\c3ccc([N+](=O)[O-])s3)C2=O)c1` here?
Answer: Its inhibition is 56% (active).

Question: With `COc1ccc2c(c1)[C@]13CCCCC1C(C2)N(C)CC3` (stereo not given in full) as the molecule, how does the inhibition read?
Answer: The inhibition was 3.99% (inactive).

Question: Which inhibition does the source give for `C[N+]1(C)CCOC(O)(c2ccc(-c3ccc(C4(O)C[N+](C)(C)CCO4)cc3)cc2)C1` (stereo not given) here?
Answer: Its inhibition is 3.46% (inactive).

Question: Which inhibition does the source give for `COc1ccc(N2C(=O)/C(=C/c3ccco3)C(=O)NC2=S)cc1` here?
Answer: Its inhibition is 67.3% (active).

Question: With `O=c1[nH]c(=O)n(-c2ccccc2)c(O)c1C=NC12CN3CN(CN(C3)C1)C2` as the molecule, how does the inhibition read?
Answer: The inhibition was 2.56% (inactive).

Question: With `O=C(NC(=S)N1C[C@H]2C[C@H](C1)c1cccc(=O)n1C2)c1ccc(F)cc1` as the molecule, how does the inhibition read?
Answer: Its inhibition is 0.97% (inactive).

Question: Which inhibition does the source give for `COP(=O)(Sc1ccccc1)C(Cc1ccccc1)NC(=O)OCc1ccccc1` (stereo not given) here?
Answer: The inhibition was -1.61% (inactive).

Question: With `Cc1ccsc1C(=O)C1CCCN(Cc2ccc(O)cc2)C1` (stereo not given) as the molecule, how does the inhibition read?
Answer: The inhibition was -1.2% (inactive).

Question: With `O=S(=O)(c1ccccc1)N1CCC2CCNC2C1` (stereo not given) as the molecule, how does the inhibition read?
Answer: The inhibition was 1.15% (inactive).

Question: For `O=C1CC(=O)N(Cc2ccccc2)C(=O)N1CCCCCCN1C(=O)CC(=O)N(Cc2ccccc2)C1=O`, which inhibition is on record?
Answer: The inhibition was 68% (active).

Question: For `CS(=O)(=O)N1CCC2CCNC2C1` (stereo not given), which inhibition is on record?
Answer: The inhibition was 0.17% (inactive).

Question: Which inhibition does the source give for `COc1ccc2[nH]c3c(c2c1)CCN[C@H]3C` here?
Answer: The inhibition was 3.06% (inactive).

Question: Which inhibition does the source give for `CCC1(CC(C)c2ccccc2)C(=O)NC(=O)NC1=O` (stereo not given) here?
Answer: The inhibition was 1.88% (inactive).

Question: Which inhibition does the source give for `COc1cc(OC)cc(C(=O)NCCN2CCC3(CC2)C(=O)NCN3c2ccccc2)c1` here?
Answer: Its inhibition is 4.12% (inactive).

Question: For `Cc1cc(=O)oc2c(C)c(OCC(=O)N3CCN(Cc4ccc5c(c4)OCO5)CC3)ccc12`, which inhibition is on record?
Answer: The inhibition was -1.14% (inactive).

Question: For `CN(C)C(=O)NC(O)C(Cl)(Cl)Cl` (stereo not given), which inhibition is on record?
Answer: The inhibition was -3.56% (inactive).

Question: For `CCC(C)NC1(c2ccccc2)CCCCC1` (stereo not given), which inhibition is on record?
Answer: The inhibition was 2.27% (inactive).

Question: For `COc1ccc(CN2CCN(c3ccccc3F)CC2)c(OC)c1`, which inhibition is on record?
Answer: Its inhibition is -4.43% (inactive).

Question: With `CC/C(=N\NC(=O)c1ccccc1O)c1c(O)n(Cc2ccccc2)c(=O)[nH]c1=O` as the molecule, how does the inhibition read?
Answer: The inhibition was 80.1% (active).

Question: With `Brc1ccc2c(c1)CNCc1cnnn1-2` as the molecule, how does the inhibition read?
Answer: Its inhibition is 0.59% (inactive).

Question: With `CCCCn1c(O)c(C(CC)=NCc2ccco2)c(=O)[nH]c1=O` as the molecule, how does the inhibition read?
Answer: The inhibition was -0.86% (inactive).
